PubChem BioAssay AID1508600 (Functional Genomics Laboratory (NCATS/FGL), 2020)
In all, about 53,000 sequences went through this assay and about 3,700 (7%) were called active. The entries come from a sample that favours actives as a whole. A number with no mark means an inactive call.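 How the source made its calls: active means gene knockdowns whose robust z-score for IL-1 alpha signal is at least 2 or at most -2, so actives lie on both sides; inactive means the rest.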

Test: Components of the Cytosolic LPS Sensing Pathway: Gene Identification via Genome-wide siRNA Screen;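 further: robust z of the log signal after scaling to non-targeting control siRNA wells of the plate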
Settings: RAW264.7 macrophages, IL-1a HTRF, actives lie on both sides, screened at 100 nM (by protocol), cells primed 5 h with Pam3CSK4 first
How it was run: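 Mouse macrophage line RAW264.7 is transfected with siRNA (100 nM final), grown 48h, primed with TLR ligand Pam3CSK4 5 h and given intracellular LipidA 24 h. IL-1a in supernatant is read by HTRF and viability by luminescence.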

First: CGGAAGAAGUUAUUUAGAATT against 1700006J14Rik
Second: CCUCAUUGAGUUUUGAAGATT against Dtd2
The z-score of the first is higher: 0.87 for the first, -0.329 for the second.

Going from GGAAGACCUUGUGUUUGCATT against Mmp13 to CCUAAAGUCUCUGAAUCAGTT against Fyb, the z-score rises from -0.692 to 0.45.

Compared with GGUUGUUGCGCAAAUUUAATT against Vmn2r7, GCAGUAACUGUGUCAAAAUTT against Zan is lower in z-score: 1.43 for the first, 0.879 for the second.

Compared with CGUGUGUUCCGGAAACAGATT against Tnfrsf11b, GGCACAAGUCCAUGUUGUUTT against Emg1 is higher in z-score: -0.188 for the first, -0.161 for the second.

First: GCCGUUUUAAGAUACCGAUTT against Pde1c
Second: GGGCAGCUACGUCAUUAAGTT against Prkg2
The z-score of the first is higher: 0.642 for the first, -0.442 for the second.

First: GACAGUGAAGGCUUGCCAUTT against 1700019M22Rik
Second: GCUAUUUAUCACCAAGACATT against Plpp6
The z-score of the first is higher: -0.45 for the first, -1.64 for the second.

Going from CCAGGAUUACAUCCGGACATT against Srbd1 to GCUUCGACAAAAGAAGAUGTT against Ccdc174, the z-score rises from -0.379 to -0.373.

Compared with CGAAUGAGAUUUUCACUCUTT against Tek, GGCCACCAAGACCAAUGAUTT against Akap8 is lower in z-score: 1.07 for the first, 0.154 for the second.

Going from GGUCAAGUAACAUGGUUUGTT against Rundc3b to CCAGAAACACUAGUAAAGGTT against Dppa3, the z-score falls from 0.282 to -0.0972.

Going from GGACGUGAAUGUGUUUGACTT against Cyp26b1 to CGAUUACUACAUAAUUGCCTT against Efnb3, the z-score rises from 0.795 to 1.63.

Compared with CGGACAAGAUAGUAUUCUUTT against Atp2b1, GCAGCAUGGCAAAACCACATT against Zbtb12 is higher in z-score: -1.06 for the first, -0.265 for the second.

Compared with GCAGGCGAUAUAGAAGCAATT against Frg1, GGGAAUUCUAUUCAACACUTT against Rps6ka5 is lower in z-score: 0.475 for the first, -0.478 for the second.

First: GGCUGUGACUUUUGAUCUATT against Prelid3b
Second: CCAAUGCUUGUGAUAAGCCTT against Krt33a
The z-score of the first is higher: 0.46 for the first, -0.105 for the second.

Going from CCUUGUGCCAAAUACUUCATT against Inava to GGAUAACCGUAUUAAUUUCTT against Gm2a, the z-score rises from -0.00772 to 0.709.

Going from GCAAGCACGGAGAACCAAUTT against Selenoi to GGAAGAUGGAGAUCAGACGTT against Foxd4, the z-score falls from -0.212 to -0.498.

First: GGGAUACCCGGCGUAAUCUTT against Col4a2
Second: CGCAUACAUCAGGUCACUATT against Katnb1
The z-score of the first is higher: 1.31 for the first, -0.74 for the second.

Going from GGGCUUUUACUCCUACCUGTT against Slc43a2 to GGAACCACUGCUAGCCAGATT against Serpinb6a, the z-score rises from -0.794 to 0.491.

Compared with GCGAGAAAUUACCACCUUCTT against Klhl8, ACUUCACGAUGGAAAAAUUTT against Gm9732 is lower in z-score: -0.516 for the first, -1.63 for the second.

Compared with GGCCUCAUCUUGAAUAUUUTT against Hsd17b3, GGUUCAUCAAACUUGCUUGTT against Olfr1312 is higher in z-score: -1 for the first, 0.569 for the second.

First: GGAAGAACAGAGGCAGAAGTT against Trpv3
Second: GGAAGUACUCUGAAGAUUCTT against Kdm5b
The z-score of the first is higher: -0.629 for the first, -1.83 for the second.

Going from CCCACUUCCGAUCCAAAGATT against Zfp593 to CCUAUGUCAUCAUUGGAGUTT against Tmem45a2, the z-score falls from 0.936 to -0.613.

Compared with GCUGUUAUAACCUUGUUACTT against Rspry1, GCCCAGUUUGGUUAUGUAUTT against Yipf7 is lower in z-score: 1.19 for the first, 0.115 for the second.

Compared with GCAGCAACAUUCUUUGGAUTT against Adk, GGACAAUAUCAGAAAGAGUTT against Purg is higher in z-score: 0.986 for the first, 1.13 for the second.

First: GGAUGUUCUACUGCUACACTT against Dtwd1
Second: GGUGGCCAAGAAUGUGAAUTT against Cxcl17
The z-score of the first is lower: -0.706 for the first, 1.38 for the second.

Compared with CCUACUCUCUAGAAAAGGATT against Olfr1006, GGAGUGAAGGCCAGCUGAATT against Son is higher in z-score: -1.76 for the first, -0.848 for the second.

Going from GGAACACCAUGAAGAAGACTT against Gabarap to GGAAAACUUUCAAAGAGAUTT against Mc4r, the z-score rises from -0.147 to 0.24.

Going from GGAAAAAUUUAGACAGCACTT against Csrp2 to GACUCAUUCUGCAAUGAAGTT against Ifna5, the z-score falls from 0.132 to 0.105.

First: GCUAAGGACACAAAAUCCATT against Slc38a10
Second: GGAGAAAGAAAGCAGUUUUTT against 2310067E19Rik
The z-score of the first is lower: 0.129 for the first, 1.55 for the second.

Compared with GGGCAUUUUAACCAAAUGATT against Marchf11, GCUGCCUCAUUUCUGGAUGTT against Klk11 is higher in z-score: 0.544 for the first, 1.1 for the second.

Going from GGACAUGGAUGACACUGAUTT against Tsr3 to GGAAGAUGCACAUCUGGACTT against Enoph1, the z-score rises from -1.99 to -0.55.

First: CCAGGAUUCCGACUGAAUCTT against Oscp1
Second: GGGCUAAGUACCAAACUCATT against Ly6e
The z-score of the first is higher: -0.367 for the first, -1.71 for the second.

Compared with GCUUGCUAGAGUGAUCUCGTT against Adsl, GCCCUUGGAAUUUACCACUTT against Aldh8a1 is lower in z-score: -0.331 for the first, -0.546 for the second.

Going from CCAGACUGAGAAGAUAUGATT against Meox2 to GGACAUUGUCUACAAGUUGTT against Pcgf2, the z-score rises from -0.146 to 1.12.

First: GGACCGCUACUAUUCAGGATT against Myh10
Second: GGGUUUUGGAUGGCGAAUATT against Lgals7
The z-score of the first is higher: 0.93 for the first, -0.0835 for the second.

First: GGACGAAAAGAAGUGUUUCTT against Lamb2
Second: GGGAAACUCUGUCCAAUUGTT against Eif2d
The z-score of the first is lower: -0.103 for the first, 0.402 for the second.

First: CGGGAAAUUUCUAUUGGACTT against Akr1c12
Second: GGUGAUGGAAGUUAGUGUGTT against Bet1
The z-score of the first is higher: 0.312 for the first, -1.34 for the second.

Going from GGCAUUCACCAUACAAUGATT against Ufm1 to GGCUAACCACAUUUGCUUCTT against Zic4, the z-score rises from 0.687 to 0.759.

First: GGAAGAUGUCCAAACCCGCTT against Tspan4
Second: GGAGGUAACGCAUGUUACATT against 4930483J18Rik
The z-score of the first is higher: 0.671 for the first, 0.393 for the second.

First: GCGAAGUUACUACAGACGUTT against Slc39a1
Second: GGAGACUCUCACCUAUCAUTT against Doc2g
The z-score of the first is higher: -0.124 for the first, -0.458 for the second.

Going from GGAAGUUUUUGAGAAUGGGTT against Ppp3cc to CCGAAUUCCAACCUAGAGCTT against Yipf5, the z-score falls from -0.38 to -1.38.

Going from CCGCUCACGUGAAAAAGUUTT against Tars2 to GGACAUCUGGUUAUGAAUGTT against B3galt6, the z-score falls from 0.327 to -0.111.

Going from GCAUGACUCUCAGGUCAAGTT against Lman2 to GGACAUUGCAUUGCUCAUGTT against Sec1, the z-score falls from 1.54 to -0.526.

In the case of GGCUCCAAGUCUACACAACTT against Dnajc6, the z-score is reported as 2.82 (active).
In the case of GGAUAUCAAAGACAAAGCATT against Vps53, the z-score is reported as -2.58 (active).
With GGAGUACGUGAUUGCUCUGTT against Rcvrn the z-score was -2.45 (active).
For GGAGAAGAACAGAACAUGATT against Igf2, the z-score was 2.36 (active).
In the case of CCACUAAUCUUCUUCUACATT against Olfr1311, the z-score is reported as -2.08 (active).
With GGUUGUAAUAGCCUUAGCCTT against Rassf8 the z-score was -2.87 (active).
For GGAGGAAUACGUAUACUUCTT against Dipk1c, the z-score was 2.16 (active).
In the case of GGCUGUGACUAUGUUGUGCTT against Top3b, the z-score is reported as -2.15 (active).
For CGGACUUGAGAGCAGAACCTT against Oit1, the z-score was 2.02 (active).
With GGAGAAAGUCAAGAUCAAATT against Gpr4 the z-score was 2.12 (active).
In the case of GGAGUUCAUUGAUCAUUCUTT against Ndufb5, the z-score is reported as 2.21 (active).
With CCGUAUUAGAAAGUAGAUATT against Arpp19 the z-score was 2.01 (active).
With GCGGAGAGAUCAAAGCGAUTT against Iltifb the z-score was -2.05 (active).
For GGGUUUUUUCCAGUCAUCUTT against Nfx1, the z-score was -2.02 (active).
For GUCAUCAAACUAGGUGCUGTT against Olfr584, the z-score was -2.22 (active).
In the case of GGUUAGAGGAAAGGUUUAUTT against Htr1f, the z-score is reported as 5.07 (active).
For GGCUUUUUCCACAUGUGCCTT against Olfr514, the z-score was -2.29 (active).
In the case of GGUGUCAGCGAAAAGCAGUTT against Ring1, the z-score is reported as -2.2 (active).
In the case of GGUCAUUGGUUCCUCCCUUTT against C2cd4c, the z-score is reported as 2.59 (active).
With GCAGCUAAGAAGACCACUATT against Zfp185 the z-score was 2.15 (active).
With CCAGUCAAAUAUCCAUUAGTT against Scgb2b26 the z-score was -2.28 (active).
For CCAAUCACCAGAGACUAACTT against Slain1, the z-score was 2.81 (active).
With GCCGAGCUCAUCAUCAUGATT against Prss40 the z-score was 2.5 (active).
